Measurements: the supplement of paper PMC11732987, “Enantioselective OTUD7B fragment discovery through chemoproteomics screening and high-throughput optimisation” (Communications Chemistry, 2025)

What was measured:
Test in all cases: log2 ratio of Biotin-Ahx-Ub-VS probe labelling (fragment/DMSO); higher = less target engagement (more negative = stronger competition), active = hit call of the paper (q ≤ 0.05, log2 ratio ≤ -1)
Conditions in all cases: compound concentration: 200 uM; treatment time: 3 h
OTUD6B = target: T1, OTUD6B (UniProt Q8N6M0)
T1 sequence (whole entry): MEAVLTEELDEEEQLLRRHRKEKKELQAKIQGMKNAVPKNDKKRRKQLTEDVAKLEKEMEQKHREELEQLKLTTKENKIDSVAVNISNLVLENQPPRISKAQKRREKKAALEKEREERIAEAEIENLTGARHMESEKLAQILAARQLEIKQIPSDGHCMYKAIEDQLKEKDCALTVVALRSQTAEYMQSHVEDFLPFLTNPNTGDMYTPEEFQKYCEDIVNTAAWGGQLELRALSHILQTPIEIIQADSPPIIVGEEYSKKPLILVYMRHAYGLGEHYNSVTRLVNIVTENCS
In short: (§1)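 Using Biotin-Ahx-Ub-VS at 0.5 µM final for 1 h, DUBs were labelled in HEK293T lysate (495 µg per sample) that had first been treated in triplicate with fragment at 200 µM or vehicle for 3 h. NeutrAvidin enrichment, LysC and trypsin digestion and diaPASEF LC-MS/MS followed. Spectronaut label-free quantities were global-median-normalised. Values are average log2 fragment/vehicle ratios by unpaired t-test, using proteins with ≥2 unique peptides.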

OTUD7B = target: T2, OTUD7B (UniProt Q6GQQ9)
T2 sequence (whole entry): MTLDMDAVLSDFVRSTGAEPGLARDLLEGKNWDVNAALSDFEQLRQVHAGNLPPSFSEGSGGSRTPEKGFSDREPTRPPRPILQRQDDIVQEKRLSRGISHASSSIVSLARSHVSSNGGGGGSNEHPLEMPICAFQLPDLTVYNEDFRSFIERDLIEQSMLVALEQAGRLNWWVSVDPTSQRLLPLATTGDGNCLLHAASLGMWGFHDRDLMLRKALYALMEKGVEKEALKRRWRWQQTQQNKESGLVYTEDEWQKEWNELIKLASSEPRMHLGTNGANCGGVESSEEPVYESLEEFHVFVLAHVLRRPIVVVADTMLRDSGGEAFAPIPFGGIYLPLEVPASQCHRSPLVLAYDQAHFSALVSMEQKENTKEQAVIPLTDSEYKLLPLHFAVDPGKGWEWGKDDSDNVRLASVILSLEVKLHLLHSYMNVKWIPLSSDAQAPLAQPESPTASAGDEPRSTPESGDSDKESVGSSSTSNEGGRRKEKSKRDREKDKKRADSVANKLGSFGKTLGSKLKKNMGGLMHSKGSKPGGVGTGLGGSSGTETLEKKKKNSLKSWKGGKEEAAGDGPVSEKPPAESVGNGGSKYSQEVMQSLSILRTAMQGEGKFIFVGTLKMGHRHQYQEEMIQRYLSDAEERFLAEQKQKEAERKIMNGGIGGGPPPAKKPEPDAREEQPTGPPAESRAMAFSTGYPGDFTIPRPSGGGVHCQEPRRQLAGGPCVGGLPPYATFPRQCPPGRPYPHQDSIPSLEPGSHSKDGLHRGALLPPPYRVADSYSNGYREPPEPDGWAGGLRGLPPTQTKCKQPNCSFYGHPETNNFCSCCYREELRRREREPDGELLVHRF
In short: as §1

PRPF8 = PRPF8 (UniProt Q6P2Q9)
In short: as §1

PSMD7 = target: T3, PSMD7 (UniProt P51665)
T3 sequence (whole entry): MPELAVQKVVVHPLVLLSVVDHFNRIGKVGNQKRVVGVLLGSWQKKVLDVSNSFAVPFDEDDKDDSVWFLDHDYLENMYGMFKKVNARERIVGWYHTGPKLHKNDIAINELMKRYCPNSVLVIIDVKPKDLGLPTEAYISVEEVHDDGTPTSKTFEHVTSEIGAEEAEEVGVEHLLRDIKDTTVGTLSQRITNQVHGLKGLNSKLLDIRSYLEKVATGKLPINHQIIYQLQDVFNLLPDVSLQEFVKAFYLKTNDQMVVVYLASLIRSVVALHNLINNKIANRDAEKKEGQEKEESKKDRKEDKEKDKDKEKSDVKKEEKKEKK
In short: as §1

UCHL1 = UCHL1 (UniProt P09936)
UCHL1, sequence (P09936 whole entry, looked up): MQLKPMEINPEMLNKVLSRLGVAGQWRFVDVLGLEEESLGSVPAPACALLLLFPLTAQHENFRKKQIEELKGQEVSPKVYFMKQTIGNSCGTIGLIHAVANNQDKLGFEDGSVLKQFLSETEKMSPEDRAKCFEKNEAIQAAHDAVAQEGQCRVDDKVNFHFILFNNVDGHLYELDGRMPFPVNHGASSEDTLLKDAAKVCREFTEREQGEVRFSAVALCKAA
In short: as §1

UCHL3 = target: T4, UCHL3 (UniProt P15374)
T4 sequence (whole entry): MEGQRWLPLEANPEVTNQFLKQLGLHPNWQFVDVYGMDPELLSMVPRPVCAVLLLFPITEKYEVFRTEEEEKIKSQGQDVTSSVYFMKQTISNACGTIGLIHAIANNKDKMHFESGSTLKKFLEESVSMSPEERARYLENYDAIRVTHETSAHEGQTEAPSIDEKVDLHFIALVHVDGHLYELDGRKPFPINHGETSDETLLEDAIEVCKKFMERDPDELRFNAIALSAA
In short: as §1

UCHL5 = target: T5, UCHL5 (UniProt Q9Y5K5)
T5 sequence (whole entry): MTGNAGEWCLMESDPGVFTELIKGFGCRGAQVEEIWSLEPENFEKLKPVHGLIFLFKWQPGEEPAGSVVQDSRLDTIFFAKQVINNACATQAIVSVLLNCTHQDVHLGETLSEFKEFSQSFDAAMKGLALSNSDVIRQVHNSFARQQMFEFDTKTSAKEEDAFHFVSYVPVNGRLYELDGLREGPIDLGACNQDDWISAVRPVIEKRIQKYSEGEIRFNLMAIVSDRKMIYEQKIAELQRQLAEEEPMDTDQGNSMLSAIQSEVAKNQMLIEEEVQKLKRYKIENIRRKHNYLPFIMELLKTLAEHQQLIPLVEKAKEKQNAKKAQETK
In short: as §1

USP10 = USP10 (UniProt Q14694)
USP10, sequence (Q14694 whole entry): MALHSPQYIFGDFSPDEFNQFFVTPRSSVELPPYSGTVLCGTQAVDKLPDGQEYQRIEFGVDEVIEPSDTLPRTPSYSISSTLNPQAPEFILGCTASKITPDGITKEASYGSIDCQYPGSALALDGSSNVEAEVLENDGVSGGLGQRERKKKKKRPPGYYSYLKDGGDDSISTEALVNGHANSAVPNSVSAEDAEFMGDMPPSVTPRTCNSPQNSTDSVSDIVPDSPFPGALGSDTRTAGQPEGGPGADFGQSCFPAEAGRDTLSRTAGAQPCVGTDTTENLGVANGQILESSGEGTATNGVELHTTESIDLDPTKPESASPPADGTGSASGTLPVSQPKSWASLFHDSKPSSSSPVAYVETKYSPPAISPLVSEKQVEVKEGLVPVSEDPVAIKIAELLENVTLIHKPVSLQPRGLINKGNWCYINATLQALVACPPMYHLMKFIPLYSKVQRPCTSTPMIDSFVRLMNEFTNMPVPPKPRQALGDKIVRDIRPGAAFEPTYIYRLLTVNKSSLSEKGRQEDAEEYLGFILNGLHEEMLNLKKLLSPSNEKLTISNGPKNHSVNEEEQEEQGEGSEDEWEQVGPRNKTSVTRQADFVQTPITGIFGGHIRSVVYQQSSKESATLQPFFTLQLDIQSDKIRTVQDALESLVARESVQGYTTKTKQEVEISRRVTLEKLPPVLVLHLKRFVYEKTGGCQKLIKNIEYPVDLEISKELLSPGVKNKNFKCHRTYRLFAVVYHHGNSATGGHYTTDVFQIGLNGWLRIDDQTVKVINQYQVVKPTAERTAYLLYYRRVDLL
In short: as §1

USP15 = target: T6, USP15 (UniProt Q9Y4E8)
T6 sequence (whole entry): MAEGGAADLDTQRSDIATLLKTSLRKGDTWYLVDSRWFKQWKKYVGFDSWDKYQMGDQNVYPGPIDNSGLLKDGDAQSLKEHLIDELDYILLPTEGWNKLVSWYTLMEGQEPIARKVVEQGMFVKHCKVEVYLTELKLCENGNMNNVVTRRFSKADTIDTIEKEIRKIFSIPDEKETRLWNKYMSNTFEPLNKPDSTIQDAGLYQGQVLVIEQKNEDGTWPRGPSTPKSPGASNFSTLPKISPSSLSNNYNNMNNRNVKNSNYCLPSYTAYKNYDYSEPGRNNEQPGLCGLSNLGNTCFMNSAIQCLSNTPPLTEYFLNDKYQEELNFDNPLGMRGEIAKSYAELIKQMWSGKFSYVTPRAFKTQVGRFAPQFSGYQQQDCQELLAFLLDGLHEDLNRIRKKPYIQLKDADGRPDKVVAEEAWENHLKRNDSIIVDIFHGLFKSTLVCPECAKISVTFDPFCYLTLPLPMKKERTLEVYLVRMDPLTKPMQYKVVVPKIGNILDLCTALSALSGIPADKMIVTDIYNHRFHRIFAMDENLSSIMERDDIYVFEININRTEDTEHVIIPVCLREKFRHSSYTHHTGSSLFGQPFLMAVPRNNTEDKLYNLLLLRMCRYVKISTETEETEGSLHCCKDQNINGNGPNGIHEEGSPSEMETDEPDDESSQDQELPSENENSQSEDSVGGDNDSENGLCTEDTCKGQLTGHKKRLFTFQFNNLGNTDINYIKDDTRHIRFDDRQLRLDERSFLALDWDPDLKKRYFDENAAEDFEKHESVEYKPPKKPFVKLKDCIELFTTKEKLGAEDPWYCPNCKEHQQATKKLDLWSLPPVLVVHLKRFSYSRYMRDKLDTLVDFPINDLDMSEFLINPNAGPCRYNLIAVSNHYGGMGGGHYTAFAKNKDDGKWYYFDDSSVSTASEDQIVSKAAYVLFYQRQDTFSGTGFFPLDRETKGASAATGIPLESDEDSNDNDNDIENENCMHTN
In short: as §1

USP16 = USP16 (UniProt Q9Y5T5)
USP16, sequence (Q9Y5T5 whole entry, looked up): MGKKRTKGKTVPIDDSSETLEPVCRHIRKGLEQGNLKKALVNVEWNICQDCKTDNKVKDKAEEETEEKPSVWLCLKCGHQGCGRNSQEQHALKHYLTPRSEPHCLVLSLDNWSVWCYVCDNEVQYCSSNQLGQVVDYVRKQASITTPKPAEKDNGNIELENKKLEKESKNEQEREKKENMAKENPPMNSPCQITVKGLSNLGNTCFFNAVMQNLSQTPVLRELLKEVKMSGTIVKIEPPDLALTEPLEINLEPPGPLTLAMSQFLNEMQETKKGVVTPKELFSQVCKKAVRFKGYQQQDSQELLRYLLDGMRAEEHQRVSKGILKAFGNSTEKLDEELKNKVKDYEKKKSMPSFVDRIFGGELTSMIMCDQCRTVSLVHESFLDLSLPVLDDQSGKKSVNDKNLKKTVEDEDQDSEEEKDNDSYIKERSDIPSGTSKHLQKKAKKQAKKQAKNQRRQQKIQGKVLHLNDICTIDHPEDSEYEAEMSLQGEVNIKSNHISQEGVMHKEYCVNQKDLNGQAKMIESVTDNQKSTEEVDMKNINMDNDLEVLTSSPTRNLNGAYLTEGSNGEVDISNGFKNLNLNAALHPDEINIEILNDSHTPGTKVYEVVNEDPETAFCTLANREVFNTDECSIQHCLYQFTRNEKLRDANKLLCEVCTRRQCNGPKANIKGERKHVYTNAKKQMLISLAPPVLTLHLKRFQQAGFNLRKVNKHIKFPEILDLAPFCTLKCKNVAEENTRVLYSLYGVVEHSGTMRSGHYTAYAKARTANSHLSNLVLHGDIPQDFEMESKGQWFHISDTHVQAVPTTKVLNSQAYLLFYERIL
In short: as §1

Measured: log2 ratio of Biotin-Ahx-Ub-VS probe labelling

CNC(=O)C1CCN(C(=O)CCl)CC1
inactive: OTUD6B -0.163 | OTUD7B -0.121 | PRPF8 -0.218 | PSMD7 0.12 | UCHL1 -0.544 | UCHL3 0.53 | UCHL5 -0.0712 | USP10 -0.383 | USP15 -0.0196 | USP16 0.31
